# Test results published in PubChem BioAssay (EPA / NIEHS).
# Calls of active or inactive are those of the source. How the source made its calls: active means hit-call score of the fitted dose curve at least 0.9, where 1 is the maximum; inactive means score below 0.9.
# Legend:
# [1] = read-out: Tumor necrosis factor (Homo sapiens) (UniProt P01375); experiment: BSK_LPS_TNFa: BioMAP Diversity Plus: LPS Assay for Tumour Necrosis Factor alpha (TNFa) Biomarker Activity (AID 2283085); conditions: primary human HUVEC with PBMC; actives raise or lower the signal
# Summary of the method: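 Human umbilical vein endothelial cells co-cultured with PBMC and stimulated with LPS. TNFa was measured by ELISA 24 h after chemical dosing, fitted bidirectionally relative to DMSO.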
# [2] = read-out: Vascular cell adhesion molecule 1 (VCAM1), VCAM1 (gene 7412); experiment: BSK_LPS_VCAM1: BioMAP Diversity Plus: LPS Assay for Vascular cell adhesion molecule 1 (VCAM1) Biomarker Activity (AID 2283086); conditions: primary human HUVEC with PBMC; actives raise or lower the signal
# Summary of the method: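 Human umbilical vein endothelial cells co-cultured with PBMC and stimulated with LPS; VCAM-1 measured by ELISA 24 h after dosing. Bidirectional curve fitting against DMSO baseline; cytotoxicity tracked in parallel by SRB total-protein staining.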
# CD38, CD38 (gene 952) = experiment: BSK_SAg_CD38: BioMAP Diversity Plus: SAg Assay for CD38 Biomarker Activity (AID 2283087); conditions: primary human HUVEC with PBMC; actives raise or lower the signal
# Summary of the method: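 Human HUVEC plus PBMC co-culture stimulated with superantigen; CD38 measured by ELISA 24 h after chemical dosing. Fluorescence read-out, bidirectional fit against DMSO; cytotoxicity tracked in parallel by SRB and Alamar Blue.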
# CD40, CD40 (gene 958) = experiment: BSK_SAg_CD40: BioMAP Diversity Plus: SAg Assay for CD40 Biomarker Activity (AID 2283088); conditions: primary human HUVEC with PBMC; actives raise or lower the signal
# Summary of the method: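 HUVEC/PBMC co-culture, 24 h post-dose; CD40 by ELISA, fluorescence intensity; bidirectional fit vs DMSO negative control.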
# [3] = read-out: Monocyte Chemoattractant Protein-1 (MCP1), CCL2 (gene 6347); experiment: BSK_SAg_MCP1: BioMAP Diversity Plus: SAg Assay for Monocyte Chemoattractant Protein-1 (MCP1) Biomarker Activity (AID 2283090); conditions: primary human HUVEC with PBMC; actives raise or lower the signal
# Summary of the method: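 MCP-1 levels in the endothelial–PBMC SAg co-culture were quantified by ELISA at 24 h post-dosing; both increases and decreases versus DMSO scored. Cytotoxicity monitored by SRB total protein in parallel cultures.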
# [4] = read-out: E-selectin (Homo sapiens) (UniProt P16581); experiment: BSK_SAg_Eselectin: BioMAP Diversity Plus: SAg Assay for Eselectin Biomarker Activity (AID 2283091); conditions: primary human HUVEC with PBMC; actives raise or lower the signal
# Summary of the method: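 E-selectin ELISA readout at 24 h post-dosing in human umbilical vein endothelial cell/PBMC co-culture; gain or loss of signal fitted relative to DMSO baseline.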
# [5] = BSK_SAg_PBMCCytotoxicity: PBMC Cytotoxicity Assessment in the BioMAP Diversity Plus: SAg Assay (AID 2283093); conditions: primary human HUVEC with PBMC;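 further: PBMC viability measured as Alamar Blue reduction fluorescence at 546/580 nm; fitted both ways against DMSO so a hit may be loss or gain of signal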;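 on AC50: PBMC superantigen activated with SEB plus TSST-1 one hour after compound addition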
# Summary of the method: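 Compound added to 75,000 PBMC/well for 1 h; SEB and TSST-1 then added at 20 ng/mL final each; 90 h incubation; Alamar Blue 6 h; read 546/580 nm ex/em. Activity fitted bidirectionally relative to DMSO baseline.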
# [6] = read-out: Interleukin-8 (IL8), CXCL8 (gene 3576); experiment: BSK_SAg_IL8: BioMAP Diversity Plus: SAg Assay for Interleukin-8 (IL8) Biomarker Activity (AID 2283094); conditions: primary human HUVEC with PBMC; actives raise or lower the signal
# Summary of the method: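 Human umbilical vein endothelial cells co-cultured with PBMC, stimulated with superantigen; IL-8 measured by ELISA 24 h after chemical dosing. Bidirectional fitting versus DMSO; SRB staining in parallel cultures tracks cytotoxicity.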
# CD69, CD69 (gene 969) = experiment: BSK_SAg_CD69: BioMAP Diversity Plus: SAg Assay for CD69 Biomarker Activity (AID 2283089); conditions: primary human HUVEC with PBMC; actives raise or lower the signal;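 on AC50: cell surface CD69 protein quantified by ELISA with fluorescence detection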
# Summary of the method: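 Endothelial/PBMC co-culture; chemical added; 24 h incubation; CD69 ELISA with fluorescence detection; bidirectional fit vs DMSO.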
# [7] = read-out: Monokine induced gamma interferon (MIG), CXCL9 (gene 4283); experiment: BSK_SAg_MIG: BioMAP Diversity Plus: SAg Assay for Monokine induced gamma interferon (MIG) Biomarker Activity (AID 2283092); conditions: primary human HUVEC with PBMC; actives raise or lower the signal
# Summary of the method: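 Measures CXCL9 protein by ELISA in a human vascular primary-cell co-culture (umbilical vein endothelium with PBMC) 24 h after chemical addition. Activity is scored up or down from the DMSO control.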
# Tumor necrosis factor (Homo sapiens), sequence (P01375 whole entry, looked up): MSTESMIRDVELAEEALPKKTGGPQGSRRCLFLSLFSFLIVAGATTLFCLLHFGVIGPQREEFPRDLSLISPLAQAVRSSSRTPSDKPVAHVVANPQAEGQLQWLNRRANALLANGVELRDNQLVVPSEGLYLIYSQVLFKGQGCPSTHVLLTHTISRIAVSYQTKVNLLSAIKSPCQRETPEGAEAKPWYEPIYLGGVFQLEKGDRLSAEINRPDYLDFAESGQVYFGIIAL
# E-selectin (Homo sapiens), sequence (P16581 whole entry, looked up): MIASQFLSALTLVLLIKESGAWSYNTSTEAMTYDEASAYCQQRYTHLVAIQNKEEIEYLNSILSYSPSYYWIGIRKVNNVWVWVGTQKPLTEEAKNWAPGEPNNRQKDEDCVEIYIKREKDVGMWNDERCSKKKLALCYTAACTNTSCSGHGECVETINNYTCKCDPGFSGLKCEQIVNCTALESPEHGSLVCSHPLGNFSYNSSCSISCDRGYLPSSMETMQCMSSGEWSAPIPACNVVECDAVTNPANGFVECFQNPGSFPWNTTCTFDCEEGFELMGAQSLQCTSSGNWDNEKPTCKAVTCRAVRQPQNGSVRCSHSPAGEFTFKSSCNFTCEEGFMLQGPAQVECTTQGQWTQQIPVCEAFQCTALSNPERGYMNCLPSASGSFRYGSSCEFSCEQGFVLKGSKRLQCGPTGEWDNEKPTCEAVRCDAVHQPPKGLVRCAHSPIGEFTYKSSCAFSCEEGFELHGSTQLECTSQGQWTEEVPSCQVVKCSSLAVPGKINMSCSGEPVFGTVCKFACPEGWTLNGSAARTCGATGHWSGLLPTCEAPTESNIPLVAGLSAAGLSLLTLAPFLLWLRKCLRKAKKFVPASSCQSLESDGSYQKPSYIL
smiles,measurement,setting,value
ClC1=C(Cl)[C@]2(Cl)[C@H]3[C@H]([C@H]4C=C[C@H]3C4)[C@@]1(Cl)C2(Cl)Cl,AC50,[1],0.296 µM (active)
same,outcome,[2],inactive
same,AC50,"CD38, CD38 (gene 952)",4.55 µM (active)
same,AC50,"CD40, CD40 (gene 958)",4.46 µM (active)
same,outcome,[3],inactive
same,outcome,[4],inactive
same,AC50,[5],20 µM (active)
same,outcome,[6],inactive
CC(C)(OO)c1ccccc1,outcome,[1],inactive
same,outcome,[2],inactive
same,outcome,"CD38, CD38 (gene 952)",inactive
same,outcome,"CD40, CD40 (gene 958)",inactive
same,outcome,"CD69, CD69 (gene 969)",inactive
same,outcome,[3],inactive
same,outcome,[4],inactive
same,outcome,[5],inactive
same,outcome,[6],inactive
O=S(=O)(c1ccc(Cl)cc1)c1ccc(Cl)cc1,outcome,[1],inactive
same,outcome,[2],inactive
same,outcome,"CD38, CD38 (gene 952)",inactive
same,outcome,"CD40, CD40 (gene 958)",inactive
same,outcome,"CD69, CD69 (gene 969)",inactive
same,outcome,[3],inactive
same,outcome,[4],inactive
same,outcome,[5],inactive
same,outcome,[6],inactive
O=C(O)CCC(F)(C(F)(F)F)C(F)(F)F,outcome,[1],inactive
same,outcome,[2],inactive
same,outcome,"CD38, CD38 (gene 952)",inactive
same,outcome,"CD40, CD40 (gene 958)",inactive
same,outcome,"CD69, CD69 (gene 969)",inactive
same,outcome,[3],inactive
same,outcome,[4],inactive
same,outcome,[5],inactive
same,outcome,[6],inactive
ClC1(Cl)C2(Cl)C3(Cl)C4(Cl)C(Cl)(Cl)C5(Cl)C3(Cl)C1(Cl)C5(Cl)C24Cl (stereo not given),AC50,[1],0.149 µM (active)
same,outcome,[2],inactive
same,outcome,"CD38, CD38 (gene 952)",inactive
same,outcome,"CD40, CD40 (gene 958)",inactive
same,outcome,"CD69, CD69 (gene 969)",inactive
same,outcome,[3],inactive
same,outcome,[4],inactive
same,outcome,[5],inactive
same,outcome,[6],inactive
CCOP(=S)(OCC)Oc1nc(Cl)c(Cl)cc1Cl,outcome,[1],inactive
same,AC50,[2],29.2 µM (active)
same,AC50,"CD38, CD38 (gene 952)",32.3 µM (active)
same,AC50,"CD40, CD40 (gene 958)",33.1 µM (active)
same,AC50,"CD69, CD69 (gene 969)",20 µM (active)
same,AC50,[3],30.1 µM (active)
same,AC50,[4],28 µM (active)
same,AC50,[5],34.3 µM (active)
same,AC50,[6],20 µM (active)
C[C@]12CCC(=O)C[C@@H]1CC[C@@H]1[C@@H]2CC[C@]2(C)[C@@H](O)CC[C@@H]12,outcome,[1],inactive
same,AC50,[2],29 µM (active)
same,outcome,"CD38, CD38 (gene 952)",inactive
same,outcome,"CD40, CD40 (gene 958)",inactive
same,outcome,"CD69, CD69 (gene 969)",inactive
same,AC50,[3],28.2 µM (active)
same,outcome,[4],inactive
same,outcome,[5],inactive
same,outcome,[6],inactive
CC1(C)Cc2cccc(O)c2O1,outcome,[1],inactive
same,outcome,[2],inactive
same,outcome,"CD38, CD38 (gene 952)",inactive
same,outcome,"CD40, CD40 (gene 958)",inactive
same,outcome,"CD69, CD69 (gene 969)",inactive
same,outcome,[3],inactive
same,outcome,[4],inactive
same,outcome,[5],inactive
same,outcome,[6],inactive
COC[C@H](C)N(C(=O)CCl)c1c(C)csc1C,outcome,[1],inactive
same,outcome,[2],inactive
same,outcome,"CD38, CD38 (gene 952)",inactive
same,outcome,"CD40, CD40 (gene 958)",inactive
same,outcome,"CD69, CD69 (gene 969)",inactive
same,outcome,[3],inactive
same,outcome,[4],inactive
same,outcome,[5],inactive
same,outcome,[6],inactive
O=C(Nc1ccc2[nH]ccc2c1)c1cc2cc(F)ccc2n1Cc1cccc(F)c1,AC50,[1],26.5 µM (active)
same,AC50,[2],11.9 µM (active)
same,AC50,"CD38, CD38 (gene 952)",10.3 µM (active)
same,AC50,"CD40, CD40 (gene 958)",8.2 µM (active)
same,AC50,"CD69, CD69 (gene 969)",10.6 µM (active)
same,AC50,[3],9.29 µM (active)
same,AC50,[4],12.8 µM (active)
same,AC50,[5],9.98 µM (active)
same,AC50,[6],6.87 µM (active)
CC(C)(c1ccccc1)c1ccc(O)c(C(C)(C)c2ccccc2)c1,AC50,[1],12.3 µM (active)
same,AC50,[2],12.9 µM (active)
same,AC50,"CD38, CD38 (gene 952)",10.5 µM (active)
same,AC50,"CD69, CD69 (gene 969)",11.9 µM (active)
same,AC50,[3],9.77 µM (active)
same,AC50,[4],11.9 µM (active)
same,AC50,[5],8.97 µM (active)
same,AC50,[6],11.4 µM (active)
CC(=O)[O][Hg][c]1ccccc1,AC50,[1],1.62 µM (active)
same,AC50,[2],2.4 µM (active)
same,AC50,"CD38, CD38 (gene 952)",0.56 µM (active)
same,AC50,"CD40, CD40 (gene 958)",1.46 µM (active)
same,AC50,"CD69, CD69 (gene 969)",1.39 µM (active)
same,AC50,[3],1.04 µM (active)
same,AC50,[4],1.58 µM (active)
same,AC50,[5],0.318 µM (active)
same,AC50,[6],11.9 µM (active)
CC(C)(C)CC(C)(C)c1ccc(O)cc1,AC50,[1],10 µM (active)
same,AC50,"CD38, CD38 (gene 952)",7.91 µM (active)
same,AC50,"CD40, CD40 (gene 958)",7.96 µM (active)
same,AC50,"CD69, CD69 (gene 969)",11.5 µM (active)
same,AC50,[3],9.24 µM (active)
same,AC50,[4],9.86 µM (active)
same,AC50,[7],10.7 µM (active)
same,AC50,[5],8.43 µM (active)
same,AC50,[6],10.2 µM (active)
Nc1ccc(-c2ccc(N)c(Cl)c2)cc1Cl,outcome,[1],inactive
same,AC50,[2],1.85 µM (active)
same,outcome,"CD38, CD38 (gene 952)",inactive
same,outcome,"CD40, CD40 (gene 958)",inactive
same,outcome,"CD69, CD69 (gene 969)",inactive
same,outcome,[3],inactive
same,outcome,[4],inactive
same,outcome,[5],inactive
same,outcome,[6],inactive
CCSC(C)CC1CC(=O)C(C(CC)=NOC/C=C/Cl)=C(O)C1 (stereo not given),outcome,[1],inactive
same,outcome,[2],inactive
same,outcome,"CD38, CD38 (gene 952)",inactive
same,outcome,"CD40, CD40 (gene 958)",inactive
same,outcome,"CD69, CD69 (gene 969)",inactive
same,outcome,[3],inactive
same,outcome,[4],inactive
same,outcome,[5],inactive
same,outcome,[6],inactive
CCCCC(CC)CO[N+](=O)[O-] (stereo not given),outcome,[1],inactive
same,outcome,[2],inactive
same,outcome,"CD38, CD38 (gene 952)",inactive
same,outcome,"CD40, CD40 (gene 958)",inactive
same,outcome,"CD69, CD69 (gene 969)",inactive
same,outcome,[3],inactive
same,outcome,[4],inactive
same,outcome,[5],inactive
same,outcome,[6],inactive
CCOP(=S)(OCC)Oc1ccc(S(C)=O)cc1 (stereo not given),outcome,[1],inactive
same,outcome,[2],inactive
same,outcome,"CD38, CD38 (gene 952)",inactive
same,outcome,"CD40, CD40 (gene 958)",inactive
same,outcome,"CD69, CD69 (gene 969)",inactive
same,outcome,[3],inactive
same,outcome,[4],inactive
same,outcome,[5],inactive
same,outcome,[6],inactive
Oc1cccc2cccnc12,outcome,[1],inactive
same,AC50,[2],3.97 µM (active)
same,outcome,"CD38, CD38 (gene 952)",inactive
same,outcome,"CD40, CD40 (gene 958)",inactive
same,outcome,"CD69, CD69 (gene 969)",inactive
same,outcome,[3],inactive
same,AC50,[4],2.77 µM (active)
same,AC50,[5],3.57 µM (active)
same,outcome,[6],inactive
